Assay outcomes from PubChem.
The sample as a whole holds a higher share of hits than the screen did.
ALOX12 inh: inhibitors of human 12S-lipoxygenase ALOX12 | P18054 | purified 12hLO, xylenol orange hydroperoxide absorbance | Potency, µM (series often up to 108 µM), for the others: top-dose activity change, negative = inhibition, actives largely listed as inhibitors | hit rate 1.1% among 580,000 | AID 1671190; also: potency is read from the fitted curve at half-maximal effect
Target sequence (P18054 whole entry, looked up): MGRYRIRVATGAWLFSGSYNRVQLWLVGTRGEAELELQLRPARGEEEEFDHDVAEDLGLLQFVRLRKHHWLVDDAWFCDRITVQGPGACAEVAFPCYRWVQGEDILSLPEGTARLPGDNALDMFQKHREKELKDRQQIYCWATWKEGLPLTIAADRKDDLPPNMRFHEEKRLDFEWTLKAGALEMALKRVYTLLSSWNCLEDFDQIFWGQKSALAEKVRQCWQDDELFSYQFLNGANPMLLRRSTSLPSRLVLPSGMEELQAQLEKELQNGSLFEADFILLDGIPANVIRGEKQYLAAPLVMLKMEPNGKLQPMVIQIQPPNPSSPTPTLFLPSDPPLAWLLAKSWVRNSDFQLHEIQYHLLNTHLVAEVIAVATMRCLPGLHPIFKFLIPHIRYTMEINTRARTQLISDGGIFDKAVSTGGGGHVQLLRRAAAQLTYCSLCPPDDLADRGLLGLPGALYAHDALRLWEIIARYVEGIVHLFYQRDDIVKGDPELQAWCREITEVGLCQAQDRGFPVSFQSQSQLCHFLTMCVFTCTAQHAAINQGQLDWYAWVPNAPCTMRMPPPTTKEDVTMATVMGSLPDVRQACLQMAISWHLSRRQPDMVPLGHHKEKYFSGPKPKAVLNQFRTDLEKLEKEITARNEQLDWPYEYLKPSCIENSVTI
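Purified human 12hLO (150 nM final) in 25 mM Hepes, 0.01% Triton X-100, pH 7.0 was preincubated 15 min at room temperature with compound. Then 40 uM arachidonic acid was added, 30 min. Hydroperoxide was read by Fe-XO absorbance ratio 573/405 nm.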
TDP1 cell noCPT: qHTS for Inhibitors of human tyrosyl-DNA phosphodiesterase 1 (TDP1): qHTS in cells in absence of CPT; AID 686978, 2013; hit rate 15% among 420,000; Potency, µM (doses to about 46.2 µM), without a hit: at the top dose activity change, negative = growth inhibition, most hits filed as inhibitors; DT40 Tdp1-/- hTDP1 cells, no CPT, ATP luminescence, 48 h; also: potency is read from the fitted curve at half-maximal effect; nearly all actives have a fitted effect of over 55% in size
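Seeded 400 DT40-hTDP1 cells/well (vehicle DMSO, no 20 nM CPT); pinned compounds; ≥48 hr at 37 °C; CellTiter-Glo luminescence as viability measure.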
TDP1 cell CPT: DT40-hTDP1 cell growth loss with CPT; AID 686979; Potency, µM (series often up to 46.2 µM), without a hit: at the top dose activity change, negative = growth inhibition, usual class: inhibitors; chicken DT40 Tdp1-/-;hTDP1 cells + 20 nM CPT, ATP luminescence, 48 h; hit rate 12% among 420,000; also: potency is read from the fitted curve at half-maximal effect; nearly all actives have a fitted effect of over 55% in size
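Chicken DT40 Tdp1-/- cells stably complemented with human TDP1 were seeded at 400 cells/well in medium containing 20 nM camptothecin, exposed to pin-transferred compounds, and grown at 37 °C for at least 48 hr. Viability was read as ATP luminescence.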
HT1080 IDH1KD tx: toxicity to HT-1080 IDH1 knockdown cells (counter line); HT-1080 IDH1 knockdown viability, ATP luminescence, 48 h; Potency, µM (titrated, usually from 46.1 µM), inactives show at the top dose activity, negative = toxicity, most hits filed as cytotoxic; hit rate 2% among 360,000; AID 686971;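 also: potency is read from the fitted curve at half-maximal effect; 0% = DMSO wells and -100% = cell-free medium wells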
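After a 2 h attachment period, IDH1KD HT-1080 cells took pin-transferred compound for 48 h at 37 °C; ATP-based luminescence after 10 min room-temperature reagent incubation reported viability.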
IL-1B inflam inh: blocks inflammasome-driven IL-1 beta release; activity change, % at 57.5 µM; hit rate 4.7% among 360,000; THP-1 LPS/ATP IL-1B secretion, AlphaLISA, 16 h; hits give low values; in the data active = activity change below about -50%; inconclusive = mostly about -30% to -49%
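Secreted IL-1B measured by AlphaLISA bead assay after 16 h compound exposure of THP-1 cells; compounds (final up to 57.5 uM) added 1 h before LPS (250 ng/mL) and ATP (1.25 mM) stimulation; lower signal means less secretion.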
HT1080NT lethal: kills 2HG-producing HT-1080-NT fibrosarcoma cells. HT-1080-NT fibrosarcoma viability, CellTiter-Glo ATP luminescence, 48 h. hit rate 1.6% among 360,000. Potency, µM (titrated, usually from 46.1 µM), for the others: at the highest dose activity, negative = less viability, actives largely listed as cytotoxic. AID 686970;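 also: NT is the 2HG producing partner of a matched IDH1 knockdown line; potency is read from the fitted curve at half-maximal effect; 0% = DMSO-treated cells and -100% = media-only wells without cells; nearly all actives have a fitted effect of over 55% in size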
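Compounds were tested in concentration-response format on HT-1080-NT cells for 48 hours at 37 degrees C. Cell viability came from CellTiter-Glo luminescence; curves were classified by r2, response magnitude and activity.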
* = called active by the depositor; u = inconclusive; x = no result shown; [ ] = dose if it differs, or a comment. Unless noted, calls follow the shape of the dose curve; as a rule, active = well fitted curve in the direction sought with a large enough effect; inconclusive = small, poorly fitted or top-dose-only effect, or another doubt; inactive = no such curve, though single readings can be large; an effect the other way counts as inactive or inconclusive. Unless noted, % is scaled to controls: 0 for no effect and ±100 for the full control effect.

SMILES	ALOX12 inh	TDP1 cell noCPT	TDP1 cell CPT	HT1080 IDH1KD tx	IL-1B inflam inh	HT1080NT lethal
CCc1nc2c(OCc3ccc(F)cc3)cccn2c1N(C)C(=O)CC(C)C	-1%	u	u	-3%	-1	2%
CCOc1ccc(NC(=O)CC2C(=O)N(c3cccc(C)c3)C(=O)N2CCC2=CCCCC2)cc1 (stereo not given)	u	23µM*	u	x	x	x
Cc1ccc(-c2nnc3ccc(N4CCN(Cc5ccccc5)CC4)nn23)nc1	15%[176 µM]	x	x	x	x	x
O=C(Nc1nc(-c2ccccn2)cs1)C1CC1	22%	18µM*	23µM*	-9%	-1	-6%
CCCCCCc1cc2cc(-c3nnc(-c4ccccc4OC)o3)c(=O)oc2cc1O	-11%	16µM*	u	u	1	u
CC(C)(C)OC(=O)NC(Cc1ccccc1)C(=O)NCCCC(=O)O (stereo not given)	0%	-6%	-26%	13%	1	26%
CCOC(=O)c1scc(-c2ccc(C)cc2)c1S(=O)(=O)N1CCN(c2ccccc2F)CC1	-10%	18µM*	15µM*	x	x	x
COc1cccc(NC(=O)Nc2nc(-c3ccc(OC)c(OC)c3)cs2)c1	-18%	7.3µM*	18µM*	7.3µM*	-104*	12µM*
CCCCNC(=O)CCCn1c(=O)c2ccccc2n(Cc2ccccc2C)c1=O	0%	21µM*	u	x	x	x
CC1CCN(C(=O)CSc2n[nH]c(-c3cc(Br)ccc3O)n2)CC1	32µM*	x	x	x	x	x
CNc1ncn(-c2c(C)cccc2C)c(=O)n1	11%	x	x	x	x	x
O=C(Nc1ccc(F)c(Cl)c1)c1nccnc1-c1nc2ccccc2s1	0%	x	x	x	x	x
COC(=O)c1c(C)[nH]c(C(=O)/C=C/c2cccc(Cl)c2)c1C	-20%	u	u	3%	-64*	12%
CN1CCCCCCN(C(=O)NC2CCCCC2)CCC1=O	15%	x	x	x	x	x
O=C(C1CCC(Cn2c(=S)[nH]c3ccccc3c2=O)CC1)N1CCOCC1 (stereo not given)	-6%	-25%	-2%	8%	1	-2%
CCN(CC)CCNC(=O)c1ccc(NC(=O)c2cccc(S(=O)(=O)N3c4ccccc4CC3C)c2)cc1 (stereo not given)	-9%	-17%	u	u	-3	u
Cc1cc(NC(=O)CN2C(=O)/C(=C/c3cccc(Br)c3)SC2=S)no1	-11%	u	-24%	2%	13	-2%
COc1ccc(NC(=S)NCCSc2ccc(C)cc2)c(OC)c1	35µM*	u	u	u	u	-11%
CCCCNC(=O)CCc1cc2ccc(C)cc2[nH]c1=O	20%	x	x	x	x	x
COc1ccc(C(=O)N2CCCOCCNC(=O)CC2)cc1	11%	x	x	x	x	x
COc1ccccc1CN(Cc1c(Cl)cccc1Cl)S(=O)(=O)c1ccc(Br)cc1	8%	21µM*	16µM*	x	x	x
Cc1cc(C)c2c(N)c(C(=O)NCc3ccco3)sc2n1	2%	u	0%	20%	-61*	20%
COc1ccc(Nc2nc(N)c(C(=O)c3ccc(OC)cc3)s2)cc1	109%	1.6µM*	1.6µM*	u	-74*	u
COc1ccc(C(=O)N2CCN(c3nc4cc(C)ccc4cc3C#N)CC2)c(OC)c1	0%	16µM*	16µM*	-25%	-59*	-6%
CN1CCC(NCCC(c2ccc(F)cc2)c2ccc(Cl)cc2)CC1 (stereo not given)	0%	5.8µM*	5.8µM*	5.2µM*	-103*	4.1µM*
SMILES	ALOX12 inh	TDP1 cell noCPT	TDP1 cell CPT	HT1080 IDH1KD tx	IL-1B inflam inh	HT1080NT lethal
CN(CCC(=O)c1ccccc1)CCC(=O)c1ccccc1	-19%	2.9µM*	4.6µM*	6%	-10	8%
CC(SC#N)C(=O)C12CC3CC(CC(C3)C1)C2 (stereo not given)	-1%	4.6µM*	7.3µM*	16µM*	-96*	u
O=C(NCc1nncn1C1CCCCC1)C1CNCCO1 (stereo not given)	22%	x	x	x	x	x
Cc1ccc(-n2ncc(C(=O)NC3CCCCC3)c2C2CCN(C(=O)OC(C)(C)C)CC2)cc1	-3%	23µM*	u	x	x	x
O=C(NC1CCCCC1)C(c1ccc(O)cc1)N(CC1CCCO1)C(=O)C1COc2ccccc2O1 (stereo not given)	-13%	u	u	4.6µM*	-13	4.6µM*
C=C(C)C(=O)OCC(O)COc1ccc(C(C)(C)c2ccc(OCC(O)COC(=O)C(=C)C)cc2)cc1 (stereo not given)	5%	21µM*	16µM*	u	-64*	u
COc1cccc(C(=O)N2CCN(c3nc4cc(C)cc(C)c4cc3C#N)CC2)c1	u	16µM*	23µM*	7%	-22	8%
Cc1cnc(C)c(-c2ccc3c(c2)CC(CNC(=O)Cc2c(C)[nH]c4ccccc24)O3)n1 (stereo not given)	15%	0.92µM*	0.52µM*	x	x	x
O=C(c1cc(COc2ccc(F)cc2Cl)on1)N1CCCC(c2ccccc2)C1 (stereo not given)	12%	u	u	u	-64*	-25%
COc1ccc2cc(C)c3nnc(SCC(=O)Nc4cc(OC)c(OC)cc4C(=O)O)n3c2c1	-38%	-3%	0%	2%	18	14%
CCOC(=O)c1ccc(Nc2nc(N)c(C(=O)c3ccc(C)cc3C)s2)cc1	-13%	x	x	x	x	x
O=C1Nc2ccccc2CC12CCN(Cc1ccccc1)C2 (stereo not given)	2%[176 µM]	x	x	x	x	x
CS(=O)(=O)N1CCCN(C(=O)CCCc2ccccc2)c2ccccc21	36%	x	x	x	x	x
COc1cc(-c2cnc3c(NC=O)cc(-c4ccccc4)cn23)cc(OC)c1OC	-6%	0.046µM*	0.0092µM*	u	139	u
